# Results published in the supplement of paper PMC8728848.
# About 410 targets per protein were measured; listed, in parts, are those with the strongest signals and a random draw of the rest.
# How the values were obtained:
# Test in all cases: glycan array binding signal (z-score within array); higher = stronger binding
# Conditions in all cases: glycan notation: IUPAC condensed, linker removed
# Fuc(a1-2)Gal = biological target: Fuc(a1-2)Gal
# Procedure, shortened: (§1)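 Glycan array binding is given as a within-array Z-score, which can be read as non-binding when negative. The arrays, 3228 of them, came from the Consortium for Functional Glycomics database and were retained only where the protein sequence was available. Z-scores were averaged across arrays of the same protein sequence at different concentrations or buffers and across linkers.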
# [1] = biological target: Fuc(a1-2)Gal(b1-4)GlcNAc(b1-3)[Fuc(a1-2)Gal(b1-4)GlcNAc(b1-6)]GalNAc
# Procedure, shortened: as §1
# [2] = biological target: Fuc(a1-2)Gal(b1-4)[Fuc(a1-3)]GlcNAc(b1-3)GalNAc
# Procedure, shortened: as §1
# [3] = biological target: Fuc(a1-2)[Gal(a1-3)]Gal(b1-3)GlcNAc(b1-2)Man(a1-3)[Fuc(a1-2)[Gal(a1-3)]Gal(b1-3)GlcNAc(b1-2)Man(a1-6)]Man(b1-4)GlcNAc(b1-4)[Fuc(a1-6)]GlcNAc
# Procedure, shortened: as §1
# [4] = biological target: Fuc(a1-2)[GalNAc(a1-3)]Gal(b1-3)GalNAc(a1-3)[Fuc(a1-2)]Gal(b1-4)GlcNAc
# Procedure, shortened: as §1
# [5] = biological target: Fuc(a1-3)[Gal(b1-4)]GlcNAc(b1-4)Gal(b1-4)[Fuc(a1-3)]GlcNAc(b1-4)Gal(b1-4)[Fuc(a1-3)]GlcNAc
# Procedure, shortened: as §1
# [6] = biological target: Gal(a1-4)Gal(b1-3)GlcNAc(b1-2)Man(a1-3)[Gal(a1-4)Gal(b1-3)GlcNAc(b1-2)Man(a1-6)]Man(b1-4)GlcNAc(b1-4)GlcNAc
# Procedure, shortened: as §1
# Gal(a1-4)Gal(b1-4)Glc = biological target: Gal(a1-4)Gal(b1-4)Glc
# Procedure, shortened: as §1
# [7] = biological target: Gal(a1-4)Gal(b1-4)GlcNAc(b1-2)Man(a1-3)[Gal(a1-4)Gal(b1-4)GlcNAc(b1-2)Man(a1-6)]Man(b1-4)GlcNAc(b1-4)GlcNAc
# Procedure, shortened: as §1
# [8] = biological target: Gal(b1-3)[Fuc(a1-4)]GlcNAc(b1-2)Man(a1-3)[Gal(b1-3)[Fuc(a1-4)]GlcNAc(b1-2)Man(a1-6)]Man(b1-4)GlcNAc(b1-4)[Fuc(a1-6)]GlcNAc
# Procedure, shortened: as §1
# [9] = biological target: Gal(b1-3)[Fuc(a1-4)]GlcNAc(b1-3)Gal(b1-4)GlcNAc
# Procedure, shortened: as §1
# Gal(b1-4)Gal = biological target: Gal(b1-4)Gal
# Procedure, shortened: as §1
# [10] = biological target: Gal(b1-4)GlcNAc(b1-2)[Gal(b1-4)GlcNAc(b1-4)]Man(a1-3)[Gal(b1-4)GlcNAc(b1-2)[Gal(b1-4)GlcNAc(b1-6)]Man(a1-6)]Man(b1-4)GlcNAc(b1-4)GlcNAc
# Procedure, shortened: as §1
# [11] = biological target: Gal(b1-4)GlcNAc(b1-3)[Gal(b1-4)GlcNAc(b1-6)]Gal(b1-4)GlcNAc
# Procedure, shortened: as §1
# [12] = biological target: GalNAc(a1-3)Fuc(a1-2)Gal(b1-4)GlcNAc(b1-3)[GalNAc(a1-3)Fuc(a1-2)Gal(b1-4)GlcNAc(b1-6)]GalNAc
# Procedure, shortened: as §1
# GalNAc(a1-3)GalNAc = biological target: GalNAc(a1-3)GalNAc
# Procedure, shortened: as §1
# GalNAc(b1-3)Gal = biological target: GalNAc(b1-3)Gal
# Procedure, shortened: as §1
# [13] = biological target: Glc(a1-4)Glc(a1-4)Glc(a1-4)Glc
# Procedure, shortened: as §1
# [14] = biological target: Glc(a1-6)Glc(a1-6)Glc(a1-6)Glc
# Procedure, shortened: as §1
# [15] = biological target: GlcNAc(a1-4)Gal(b1-4)GlcNAc(b1-3)Gal(b1-4)Glc
# Procedure, shortened: as §1
# [16] = biological target: GlcNAc(a1-4)Gal(b1-4)GlcNAc(b1-3)Gal(b1-4)GlcNAc
# Procedure, shortened: as §1
# [17] = biological target: GlcNAc(a1-4)Gal(b1-4)GlcNAc(b1-3)Gal(b1-4)[Fuc(a1-3)]GlcNAc(b1-3)Gal(b1-4)[Fuc(a1-3)]GlcNAc
# Procedure, shortened: as §1
# [18] = biological target: GlcNAc(b1-2)Gal(b1-3)GalNAc
# Procedure, shortened: as §1
# [19] = biological target: GlcNAc(b1-2)Man(a1-3)[GlcNAc(b1-2)Man(a1-6)]Man(b1-4)GlcNAc(b1-4)GlcNAc
# Procedure, shortened: as §1
# [20] = biological target: GlcNAc(b1-2)[GlcNAc(b1-4)]Man(a1-3)[GlcNAc(b1-2)Man(a1-6)]Man(b1-4)GlcNAc(b1-4)GlcNAc
# Procedure, shortened: as §1
# GlcNAc(b1-3)Gal(b1-4)Glc = biological target: GlcNAc(b1-3)Gal(b1-4)Glc
# Procedure, shortened: as §1
# GlcNAc(b1-3)GalNAc = biological target: GlcNAc(b1-3)GalNAc
# Procedure, shortened: as §1
# [21] = biological target: GlcNAc(b1-4)GlcNAc(b1-4)GlcNAc(b1-4)GlcNAc(b1-4)GlcNAc(b1-4)GlcNAc
# Procedure, shortened: as §1
# Man(a1-2)Man(a1-3)Man = biological target: Man(a1-2)Man(a1-3)Man
# Procedure, shortened: as §1
# [22] = biological target: Man(a1-2)Man(a1-3)[Man(a1-6)]Man(a1-6)[Man(a1-2)Man(a1-3)]Man(b1-4)GlcNAc(b1-4)GlcNAc
# Procedure, shortened: as §1
binder,measurement,setting,value
"RetS (Pseudomonas aeruginosa), Q9HUV7 (protein) MVRLRIAIGLLVSFLLLLLGPMSPAVADDAGVSSVPLQTTATTPSANQNWRLLRDESAQLRIADVLQRKEQFRPLAKRSFIFPASPQAVWLQVQLPAQKVPSWLWIFAPRVQYLDYYLVQDGQLVRDQHTGESRPFQERPLPSRSYLFSLPVDGKPMTLYVRMTSNHPLMAWFDQIDEAGLVGLEKPAYAFGMLLGGMLLLLMYNLIRFAYSRSASSLWLAAVHAALAVCAAANLGLVAFWLPGLKFNQSLTADLGALGAAVSLLWFACSFFRGTAESRLNRLLQGEALLILAVGAIIAFTQQLWFSWLIYLLVILSSLSVPLIAAWHWYRGYQPARLIVAGMIVFNAGFMVFLPVLFGTKQLDPGWLVLGVFSFATLAGLVLSVSLTERQRLIQQLNLQQRTSEAAHTAELQTKAEFLAKISHEIRTPMNGVLGMTELLLGTPLSAKQRDYVQTIHSAGNELLTLINEILDISKLESGQIELDEVQFDLNALIEDCLDIFRVKAEQQRIELISFTQPQVPRVIGGDPTRLRQVVLSLLDNAFKQTEEGEILLVVALDDQGETPRLRIAVQDSGHPFDAKEREALLTAELHSGDFLSASKLGSHLGLIIARQLVRLMGGEFGIQSGSSQGTTLSLTLPLDPQQLENPTADLDGPLQGARLLVVDDNETCRKVLVQQCSGWGLNVSAVSSGKEALAQLRTKAHLREYFDVVLLDQDMPGMTGMQLAAKIKEDPNLNHDILLIMLTGISNAPSKIIARNAGIKRILAKPVAGYTLKATLADELAQRGVSGVTNYLQPAKEAQAPSLPSDFRILVAEDNSISTKVIRGMLNKLNLQPDTASNGQEALSAMKATQYDLVLMDCEMPVLDGFSATEQLRAWEAHEQRPHTPVVALTAHILSEHKERARLVGMDGHMAKPVELSQLRELIAYWVGERDRRRQGDALPS",glycan array binding signal (z-score),Fuc(a1-2)Gal,1.84
same,glycan array binding signal (z-score),[1],0.163
same,glycan array binding signal (z-score),[2],1.16
same,glycan array binding signal (z-score),[3],2.79
same,glycan array binding signal (z-score),[4],0.731
same,glycan array binding signal (z-score),[5],-0.414
same,glycan array binding signal (z-score),[6],5.23
same,glycan array binding signal (z-score),Gal(a1-4)Gal(b1-4)Glc,-0.16
same,glycan array binding signal (z-score),[7],3.05
same,glycan array binding signal (z-score),[8],-0.397
same,glycan array binding signal (z-score),[9],0.071
same,glycan array binding signal (z-score),Gal(b1-4)Gal,3.18
same,glycan array binding signal (z-score),[10],0.39
same,glycan array binding signal (z-score),[11],-1.17
same,glycan array binding signal (z-score),[12],1.02
same,glycan array binding signal (z-score),GalNAc(a1-3)GalNAc,-0.917
same,glycan array binding signal (z-score),GalNAc(b1-3)Gal,-0.593
same,glycan array binding signal (z-score),[13],-0.095
same,glycan array binding signal (z-score),[14],-0.394
same,glycan array binding signal (z-score),[15],0.236
same,glycan array binding signal (z-score),[16],6.62
same,glycan array binding signal (z-score),[17],4.27
same,glycan array binding signal (z-score),[18],-0.622
same,glycan array binding signal (z-score),[19],0.152
same,glycan array binding signal (z-score),[20],-0.599
same,glycan array binding signal (z-score),GlcNAc(b1-3)Gal(b1-4)Glc,2.75
same,glycan array binding signal (z-score),GlcNAc(b1-3)GalNAc,-0.143
same,glycan array binding signal (z-score),[21],0.22
same,glycan array binding signal (z-score),Man(a1-2)Man(a1-3)Man,-1.17
same,glycan array binding signal (z-score),[22],0.409
